Data: PubChem BioAssay (NCI)
This is part of a sample that, as a whole, favours compounds with a hit. Of some 83,000 tested, about 20% had one in any assay.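 Compound tested at a single concentration for 48 hours in 96-well plates; a percent growth value below 10 was scored as active.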 Activity calls are given as the source filed them.

Key:
Test in all cases: NCI-60 one-dose screen, 48 h (100 = growth as untreated, 0 = no growth, -100 = all killed)
Details in all cases: 10 µM unless noted
NCI-H23 lung = system: NCI-H23 lung
NCI-H226 lung = system: NCI-H226 lung
NCI-H322M lung = system: NCI-H322M lung
HOP-62 NSCLC = system: HOP-62 NSCLC
NCI-H460 lung = system: NCI-H460 lung
NCI-H522 lung = system: NCI-H522 lung
A549/ATCC NSCLC = system: A549/ATCC NSCLC
786-0 renal = system: 786-0 renal
COLO 205 colon = system: COLO 205 colon
HOP-92 NSCLC = system: HOP-92 NSCLC

Measured: growth

Cc1cc2nc3c4ccccc4n(CC4=NCCN4)c3nc2cc1C
inactive: NCI-H226 lung 23.9% | NCI-H322M lung 22.3% | COLO 205 colon 43.8%
active: NCI-H23 lung -56% | HOP-62 NSCLC -72.5% | NCI-H460 lung -84.1% | NCI-H522 lung 2.32% | A549/ATCC NSCLC -85.2% | 786-0 renal -97%

O=C(CCN1C(=O)/C(=C/c2ccc(F)cc2)SC1=S)N1CCOCC1
active: NCI-H522 lung -79%
inactive: NCI-H23 lung 67.9% | NCI-H226 lung 74.2% | NCI-H322M lung 80.2% | HOP-62 NSCLC 109% | NCI-H460 lung 68.6% | A549/ATCC NSCLC 81.5% | 786-0 renal 67.1% | COLO 205 colon 75%

COc1ccc(-c2nc3cc(C)ccc3n2CC(=O)N=Nc2c(O)[nH]c3ccc(Cl)cc23)cc1
inactive: NCI-H322M lung 10.1% | NCI-H460 lung 10.6% | NCI-H522 lung 14.9% | 786-0 renal 11%
active: NCI-H23 lung -62.9% | NCI-H226 lung -34.1% | HOP-62 NSCLC -50.4% | A549/ATCC NSCLC -62.4% | COLO 205 colon -39.7%

COc1ccc(/C=C/c2n(Cc3ccc4ccccc4c3)c3ccccc3[n+]2Cc2ccc3ccccc3c2)cc1
active: NCI-H23 lung -92.2% | NCI-H226 lung -45% | NCI-H322M lung -96.2% | HOP-62 NSCLC -76.4% | NCI-H460 lung -85.6% | NCI-H522 lung -91% | A549/ATCC NSCLC -88.5% | 786-0 renal -85.7% | COLO 205 colon -86.8%

COc1c(F)ccc(C(=O)Nc2ccc3nc(NC(=O)C4CCCN(S(=O)(=O)c5cccc(Cl)c5)C4)sc3c2)c1F (configuration not stated)
inactive: NCI-H23 lung 88.9% | NCI-H226 lung 77.3% | NCI-H322M lung 87.2% | HOP-62 NSCLC 103% | NCI-H460 lung 82% | NCI-H522 lung 79% | A549/ATCC NSCLC 68% | 786-0 renal 61% | COLO 205 colon 86.2%

Cc1ccc(-c2nc(Nc3ccccc3S(N)(=O)=O)c3ccccc3n2)cc1
inactive: NCI-H23 lung 68.2% | NCI-H226 lung 59.1% | NCI-H322M lung 80.2% | HOP-62 NSCLC 86.8% | NCI-H460 lung 70.2% | NCI-H522 lung 81.4% | A549/ATCC NSCLC 71% | 786-0 renal 32.1% | COLO 205 colon 98.7%

C=CC(=O)Nc1ccc(C)c(Oc2ccc(Cl)cc2)c1
active: NCI-H522 lung 3.62%
inactive: NCI-H23 lung 55.9% | NCI-H226 lung 41.7% | NCI-H322M lung 48.4% | HOP-62 NSCLC 63% | NCI-H460 lung 20.5% | A549/ATCC NSCLC 47.2% | 786-0 renal 55.1% | COLO 205 colon 55.7%

O=C1CCCc2cc(OCC(=O)N3CCCCC3)ccc2N1
inactive: NCI-H23 lung 105% | NCI-H226 lung 101% | NCI-H322M lung 116% | HOP-62 NSCLC 105% | NCI-H460 lung 115% | NCI-H522 lung 108% | A549/ATCC NSCLC 113% | 786-0 renal 116% | COLO 205 colon 117%

CCCCn1c(O)c(N=Nc2nc(-c3cc4ccccc4oc3=O)cs2)c2cc(Br)ccc21
inactive: NCI-H23 lung 98.3% | NCI-H226 lung 99.2% | NCI-H322M lung 102% | HOP-62 NSCLC 110% | NCI-H460 lung 114% | NCI-H522 lung 101% | A549/ATCC NSCLC 97.8% | 786-0 renal 106% | COLO 205 colon 140%

C=C1CCC2C3(C)COC(c4ccco4)OC3CCC2(C)C1CC(Sc1ccccc1)C1=CCOC1=O (configuration not stated)
inactive: NCI-H23 lung 64.8% | NCI-H226 lung 31.5% | NCI-H322M lung 92.2% | HOP-62 NSCLC 100% | NCI-H460 lung 105% | A549/ATCC NSCLC 53.7% | 786-0 renal 62.7% | COLO 205 colon 98%
active: NCI-H522 lung 7.02%

COc1ccc(-c2ccc(SCC(=O)Nc3ccc(S(N)(=O)=O)cc3Br)nn2)cc1
active: HOP-62 NSCLC -9.99%
inactive: NCI-H23 lung 77.4% | NCI-H226 lung 52.9% | NCI-H322M lung 84.5% | NCI-H460 lung 70.2% | NCI-H522 lung 37.2% | A549/ATCC NSCLC 64.4% | 786-0 renal 33.8% | COLO 205 colon 115%

Cn1cc(-c2cc3nc(-c4cn(C)c5ncccc45)cc(N)n3n2)c2cc(Cl)ccc21
active: NCI-H23 lung -66.6% | NCI-H226 lung 1.56% | NCI-H322M lung -19.8% | HOP-62 NSCLC -94.2% | NCI-H460 lung -70% | NCI-H522 lung -85.1% | A549/ATCC NSCLC -4.13% | 786-0 renal -90.4% | COLO 205 colon -93.7%

COC1=C[C@]23CCC(=O)N2CCc2cc4c(cc2[C@@H]3[C@@H]1OC(=O)[C@H](C)O)OCO4
inactive: NCI-H226 lung 11% | NCI-H322M lung 69.7% | HOP-62 NSCLC 46.6% | 786-0 renal 22.7% | COLO 205 colon 28.4%
active: NCI-H23 lung 9.59% | NCI-H460 lung -5.4% | NCI-H522 lung -48.1% | A549/ATCC NSCLC 7.1%

COc1cc(/C=C2\C(=N)N=C(SCc3nc4ccccc4[nH]3)NC2=O)ccc1O
inactive: NCI-H23 lung 96.8% | NCI-H226 lung 92.8% | NCI-H322M lung 103% | HOP-62 NSCLC 101% | NCI-H460 lung 102% | NCI-H522 lung 99.2% | A549/ATCC NSCLC 110% | 786-0 renal 109% | COLO 205 colon 110%

COc1c(F)ccc(C(=O)Nc2ccc3nc(NC(=O)C4CCCN(S(=O)(=O)C5CC5)C4)sc3c2)c1F (configuration not stated)
inactive: NCI-H23 lung 31.5% | NCI-H226 lung 34.8% | NCI-H322M lung 65.2% | HOP-62 NSCLC 68.4% | NCI-H460 lung 48.5% | NCI-H522 lung 40.7% | A549/ATCC NSCLC 54% | 786-0 renal 31.1% | COLO 205 colon 32.4%

O=c1oc2ccc(Br)cc2cc1C1=CSc2nc3sc4c(c3c(=O)n2N=C1)CCCC4
inactive: NCI-H23 lung 96.6% | NCI-H226 lung 92.5% | NCI-H322M lung 96.6% | HOP-62 NSCLC 80.6% | NCI-H460 lung 102% | NCI-H522 lung 88.5% | A549/ATCC NSCLC 105% | 786-0 renal 120% | COLO 205 colon 105%

O=C(NN1C(=O)/C(=C/C=C/c2ccc([N+](=O)[O-])o2)SC1=S)c1ccc(Cl)cc1
active: NCI-H23 lung -86.7% | NCI-H226 lung -97.1% | NCI-H322M lung -100% | HOP-62 NSCLC -98.8% | NCI-H460 lung -72.7% | NCI-H522 lung -88.8% | A549/ATCC NSCLC -86.7% | 786-0 renal -82.3% | COLO 205 colon -94.8%

CCCCSc1nc(Nc2ccc(S(N)(=O)=O)cc2)c(C#N)c(-c2cc(OC)c(OC)c(OC)c2)n1
inactive: NCI-H23 lung 82.9% | NCI-H226 lung 59.3% | NCI-H322M lung 75.1% | HOP-62 NSCLC 81.4% | NCI-H460 lung 35.9% | NCI-H522 lung 63.2% | A549/ATCC NSCLC 32.2% | 786-0 renal 57.1% | COLO 205 colon 39.8%

COc1ccc2cc([C@H](C)C(=O)N/N=C/c3ccc(Br)cc3)ccc2c1
inactive: NCI-H23 lung 101% | NCI-H226 lung 103% | NCI-H322M lung 98.2% | NCI-H460 lung 100% | HOP-92 NSCLC 103% | NCI-H522 lung 92% | A549/ATCC NSCLC 100% | 786-0 renal 95.4% | COLO 205 colon 108%

CN(C)c1ccnc(CNCCSC2(c3ccccc3)c3ccccc3C=Cc3ccccc32)c1
inactive: NCI-H226 lung 16.7% | NCI-H322M lung 29.1%
active: NCI-H23 lung -30.6% | NCI-H460 lung -87.4% | HOP-92 NSCLC -17.2% | NCI-H522 lung -73.6% | A549/ATCC NSCLC 0.815% | 786-0 renal -46.8% | COLO 205 colon -84.7%

O=C(c1ccc(OCCN2CCOCC2)cc1)C1[C@H](c2ccc(Cl)cc2)[C@@H](c2ccccc2)NC12C(=O)Nc1ccc(Br)cc12 (some centres not stated)
active: NCI-H460 lung 6.73% | HOP-92 NSCLC -15.1% | 786-0 renal -4.29% | COLO 205 colon -39.3%
inactive: NCI-H23 lung 26.1% | NCI-H226 lung 44% | NCI-H322M lung 53.8% | NCI-H522 lung 10.3% | A549/ATCC NSCLC 17.6%

CC12CC[C@@H]3[C@]4(C)COC(c5cn[nH]c5-c5cccc(Br)c5)O[C@@H]4CC[C@@]3(C)[C@@H]1CC(C1=CCOC1=O)O2 (some centres not stated)
inactive: NCI-H23 lung 38% | NCI-H226 lung 37.8% | NCI-H322M lung 48.6% | HOP-62 NSCLC 70.3% | NCI-H460 lung 23.7% | NCI-H522 lung 24.9% | 786-0 renal 53.1% | COLO 205 colon 10.5%

CNS(=O)(=O)c1ccc(Nc2ccc(C(F)(F)F)cc2)c(-c2cn(C)cn2)c1
inactive: NCI-H23 lung 72.9% | NCI-H226 lung 48.8% | NCI-H322M lung 59.1% | NCI-H460 lung 33.7% | NCI-H522 lung 36.5% | A549/ATCC NSCLC 37.1% | 786-0 renal 61.2% | COLO 205 colon 53.1%

COc1ccc2[nH]c(O)c(N=NC(=O)Cn3c(-c4ccccc4)nc4cc(C)ccc43)c2c1
active: 786-0 renal 4.55%
inactive: NCI-H23 lung 13.4% | NCI-H226 lung 11.7% | NCI-H322M lung 49.5% | HOP-62 NSCLC 47.9% | NCI-H460 lung 44.3% | NCI-H522 lung 57% | COLO 205 colon 64.5%

CC(=O)Nc1cccc(Nc2nc(NCc3ccccc3)c3ccccc3n2)c1
active: NCI-H23 lung -86.3% | NCI-H226 lung -84.3% | NCI-H322M lung -97.2% | NCI-H460 lung -79.5% | HOP-92 NSCLC -83.5% | NCI-H522 lung -83.8% | A549/ATCC NSCLC -69% | 786-0 renal -89.1% | COLO 205 colon -93.9%

O=C(COc1ccc(NC(=O)Nc2ccc(Cl)cc2)cc1)N/N=C/c1ccccc1
active: NCI-H23 lung -94.5% | NCI-H226 lung -89.2% | NCI-H322M lung -40.4% | NCI-H460 lung -79.3% | HOP-92 NSCLC -77.9% | NCI-H522 lung -83.5% | A549/ATCC NSCLC -78.3% | 786-0 renal -82% | COLO 205 colon -66.5%

CCCCSc1nc(Nc2ccc(C(C)=O)cc2)c(C#N)c(-c2ccc(OC)cc2)n1
inactive: NCI-H23 lung 60.8% | NCI-H226 lung 31.3% | NCI-H322M lung 75.4% | NCI-H460 lung 27.6% | NCI-H522 lung 87.8% | A549/ATCC NSCLC 45.5% | COLO 205 colon 82.3%
active: 786-0 renal -12.4%

CC12CC[C@@H]3[C@]4(C)COC(c5cn[nH]c5-c5cccc(Cl)c5)O[C@@H]4CC[C@@]3(C)[C@@H]1CC(C1=CCOC1=O)O2 (some centres not stated)
inactive: NCI-H23 lung 43.5% | NCI-H226 lung 42.9% | NCI-H322M lung 52.1% | NCI-H460 lung 33.7% | NCI-H522 lung 26.8% | A549/ATCC NSCLC 26.7% | 786-0 renal 47.5% | COLO 205 colon 18.3%
